# SW480 rereplic – induces DNA re-replication in SW480 colon adenocarcinoma cells; Potency, µM (top dose mostly 46.1 µM), for the others: at the highest dose re-replication activation, hits mostly activators; actives 1.8% (n = 340,000); AID 624297; SW480 DNA re-replication, Hoechst DNA content imaging, 48 h; also: potency is read from the fitted curve at half-maximal effect; % of control where 0% means no effect; nearly all actives have a fitted effect of over 55% in size
#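 Image-based read-out: total Hoechst fluorescence of nuclei (405 nm excitation, 500-530 nm emission), with hits raising the fraction of high-intensity nuclei. SW480 colon cells incubated 48 hr with compounds at 37 C.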
# KB-3-1 tox – KB-3-1 parental cell cytotoxicity; Potency, µM (highest dose often 46.1 µM), actives largely listed as cytotoxic; actives 1.4% (n = 400,000); KB-3-1 viability, CellTiter-Glo ATP luminescence, 72 h; also: potency is read from the fitted curve at half-maximal effect; % is scaled to controls: 0 for no effect and ±100 for the full control effect; nearly all actives have a fitted effect of over 60% in size
#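 Cells are dispensed, compounds pinned in, plates held at 37 °C for 72 h, then CellTiter-Glo is added and luminescence read after 10 minutes. Cell line: parental KB-3-1 in phenol-red-free DMEM, 10% FBS.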
# IL-1B inflam inh – inflammasome signaling inhibition, IL-1 beta readout; activity change, % at 57.5 µM; THP-1 LPS/ATP IL-1B secretion, AlphaLISA, 16 h; hits give low values; AID 743279; actives 4.7% (n = 360,000); in the data active = activity change below about -50%; inconclusive = mostly about -30% to -49%; also: % is scaled to controls: 0 for no effect and ±100 for the full control effect
#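 Secreted IL-1B measured by AlphaLISA bead assay after 16 h compound exposure of THP-1 cells; compounds (final up to 57.5 uM) added 1 h before LPS (250 ng/mL) and ATP (1.25 mM) stimulation; lower signal means less secretion.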
# KB-V1 MDR tox – kills drug-selected multidrug resistant KB-V1 cells; KB-V1 MDR cells viability, CellTiter-Glo, 72 h; Potency, µM (doses to about 46.1 µM), hits mostly cytotoxic; actives 3.4% (n = 400,000); AID 1347076; also: potency is read from the fitted curve at half-maximal effect; % is scaled to controls: 0 for no effect and ±100 for the full control effect; nearly all actives have a fitted effect of over 60% in size
#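 Cytotoxicity via CellTiter-Glo luminescence after 72 h compound exposure at 37 degrees C. Cells: drug-selected KB-V1 line, DMEM phenol-red free plus 10% FBS. Compounds tested at multiple concentrations; normalized data fitted to concentration-effect curves.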
# MCF10A rereplic – DNA re-replication induction in MCF 10a cells. Potency, µM (series often up to 46.1 µM), for inactives: top-dose activity, positive = re-replication, hits mostly activators. actives 2.9% (n = 350,000). MCF 10A DNA re-replication, Hoechst nuclear intensity, 48 h. AID 624296; also: potency is read from the fitted curve at half-maximal effect; % of control where 0% means no effect; nearly all actives have a fitted effect of over 50% in size
# Active calls of the source: *; i = inactive; u = inconclusive; x = no result shown. This is a sample that favours compounds with a hit; in the whole collection about 9.9% have one here. Unless noted, calls follow the shape of the dose curve; as a rule, active = well fitted curve in the direction sought with a large enough effect; inconclusive = small, poorly fitted or top-dose-only effect, or another doubt; inactive = no such curve, though single readings can be large; an effect the other way counts as inactive or inconclusive.
SMILES,SW480 rereplic,KB-3-1 tox,IL-1B inflam inh,KB-V1 MDR tox,MCF10A rereplic
CC1(O)CCC2C3CCC4=CC(=O)CCC4=C3C=CC21C (stereo not given),4%,u,20,9.2µM*,u
C#CC1(O)CCC2C3CCC4=CC(=O)CCC4(C)C3CCC21C (stereo not given),-2%,x,x,x,5%
COC(=O)C1=C(c2cc3ccccc3o2)C[C@@H]2CC[C@H]1N2C(=O)N1CCOCC1,u,5.8µM*,45,23µM*,u
CCN(c1ccc(C)cc1C)S(=O)(=O)c1nnc(NC(=O)c2ccco2)s1,u,i,u,i,21µM*
COc1ccc(CCNC2CCCCCC2)cc1,3.3µM*,i,5,i,16%
COc1cc([N+](=O)[O-])c2ncccc2c1[N+](=O)[O-],x,u,-117*,16µM*,x
CC(C)(C)NCC(O)c1cc(Cl)c(N)c(C(F)(F)F)c1 (stereo not given),2%,x,x,x,-4%
CCOC(=O)c1c(-n2c(C)cc(/C=C3\C(=O)NC(=O)N(C)C3=O)c2C)sc2c1CCCC2,u,i,-73*,23µM*,u
C[C@]12CC[C@@H]3c4ccc(O)c(O)c4CC[C@H]3[C@@H]1CC[C@@H]2O,u,u,u,i,-3%
COc1ccc(OCC(=O)N2CCN(CCc3ccccn3)CC2)cc1,x,i,x,i,x
CCNCCNc1ccc([N+](=O)[O-])c2cccnc12,-8%,i,-61*,i,1%
COC(=O)C1=C(c2cc3ccccc3o2)C[C@@H]2CC[C@H]1N2C(=O)NCCNC(C)=O,6%,i,2,i,-7%
CCN(CC)C(=O)c1ccc(NC(=O)CCn2nc(-c3ccc(Cl)cc3)c3ccccc3c2=O)cc1,x,i,x,i,x
C[C@]12CC[C@H]3[C@@H](CCC4=CC(=O)CC[C@@H]43)[C@@H]1CC[C@@H]2O,-29%,10µM*,-16,2.3µM*,2%
CC(C)CNC(=O)c1c(N)n(Cc2ccco2)c2nc3ccccc3nc12,21µM*,u,-73*,16µM*,6.5µM*
CCOC(=O)[C@]12Cc3cc(C)ccc3[C@H]1N(CCC(=O)OC)C(=O)c1ccccc12,x,13µM*,-113*,4.1µM*,x
CCc1cc2c(=O)n(C(C)C(=O)OC3CCCCC3)cnc2s1 (stereo not given),0%,i,2,u,u
COc1ccc(NC2=NC(C)(C)CS2)cc1,0%,u,-55*,i,5%
O=C1OC(c2ccc(O)c(S(=O)(=O)O)c2)(c2ccc(O)c(S(=O)(=O)O)c2)c2c(Br)c(Br)c(Br)c(Br)c21,-2%,x,x,x,-5%
CC1([N+](=O)[O-])COP(=O)(Nc2ccc(Cl)cc2)OC1 (stereo not given),-4%,i,-1,i,1%
C#C[C@]1(O)CC[C@H]2[C@@H]3CCC4=Cc5nc6nc7ccccc7n6cc5C[C@]4(C)[C@H]3CC[C@@]21C,7.9µM*,i,-25,u,u
OCCO,-48%,i,-6,i,-6%
CCOP(=O)(OCC)C(O)c1cccnc1 (stereo not given),-131%,i,4,i,-6%
CN1CCN(c2oc(-c3ccc(COc4ccccc4)o3)nc2C#N)CC1,x,i,x,i,x
CNCC[C@H](Oc1cccc2ccccc12)c1cccs1,13µM*,u,u,u,-37%
SMILES,SW480 rereplic,KB-3-1 tox,IL-1B inflam inh,KB-V1 MDR tox,MCF10A rereplic
COC(=O)C1=C(c2ccc(F)cc2OCc2ccccc2)C[C@@H]2CC[C@H]1N2C(=O)NCc1ccc([N+](=O)[O-])cc1,20%,u,-58*,i,0%
COc1ccc(CCNCc2cc(OC)cc(OC)c2)cc1,x,i,-51*,u,x
CC(=O)O[C@@H]1/C=C/[C@](C)(O)C[C@@H](C)C/C=C/[C@H]2[C@H](O)C(C)=C(C)[C@H]3[C@H](Cc4ccccc4)NC(=O)[C@@]123,18µM*,u,10,i,u
O=C1NCN(c2ccccc2)C12CCN(C(c1ccnc3ccccc13)c1nnnn1-c1ccc3c(c1)OCCO3)CC2 (stereo not given),x,i,-24,u,x
Clc1ccc(COC(Cn2ccnc2)c2ccc(Cl)cc2Cl)cc1 (stereo not given),u,u,0,u,u
O=P(Nc1ccccc1)(Oc1ccccc1)Oc1ccccc1,-19%,i,-29,u,9%
C[C@]12CC[C@H](N)CC1=CCC1C2CC[C@@]2(C)C1CC[C@@H]2O (stereo not given in full),18µM*,i,-12,i,u
